From PubChem BioAssay
Gal4-VP16 FLuc: VP16 counterscreen qHTS for inhibitors of ROR gamma transcriptional activity; Drosophila S2 Gal4-VP16 UAS-luciferase, luminescence, 20 h; Potency, µM (highest dose often 53.6 µM), inactives show at the top dose activity, negative = inhibition, actives largely listed as inhibitors; hit rate 3.5% among 310,000;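 further: Gal4-VP16 expression switched on by copper sulfate through the metallothionein promoter; potency means the concentration at half of the fitted maximal effect; nearly all actives have a fitted effect of over 50% in size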
DT40 TDP1 CPT: qHTS for Inhibitors of human tyrosyl-DNA phosphodiesterase 1 (TDP1): qHTS in cells in presence of CPT; chicken DT40 Tdp1-/-;hTDP1 cells + 20 nM CPT, ATP luminescence, 48 h; Potency, µM (series often up to 46.2 µM), for inactives: at the highest dose activity change, negative = growth inhibition, actives largely listed as inhibitors; hit rate 12% among 420,000; AID 686979, 2013; further: potency means the concentration at half of the fitted maximal effect; nearly all actives have a fitted effect of over 55% in size
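Chicken DT40 Tdp1-/- cells stably complemented with human TDP1 were seeded at 400 cells/well in medium containing 20 nM camptothecin, exposed to pin-transferred compounds, and grown at 37 °C for at least 48 hr. Viability was read as ATP luminescence.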
LDHA inh: qHTS assay for inhibitors of human lactate dehydrogenase; hit rate 0.15% among 480,000; L-lactate dehydrogenase A chain (Homo sapiens), P00338; activity change, % (values are at about 110 or 230 µM); purified LDHA, NADH/diaphorase-resazurin fluorescence; active compounds read low; in the data active means activity change below about -30%; inconclusive means mostly about -25% to -30%;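 further: plate controls were DMSO wells for no effect and wells without enzyme for full effect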
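Human LDH5 (2 nM) was incubated with 0.06 mM NADH and 0.2 mM pyruvate for 5 min at room temperature in Tris pH 7.4. Remaining NADH was coupled through diaphorase/resazurin, and resorufin fluorescence was read at 0 and 20 min.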
RORgamma inh: qHTS for inhibitors of ROR gamma transcriptional activity | Potency, µM (titrated, usually from 53.6 µM), inactives show top-dose activity change, negative = inhibition, usual class: inhibitors | Nuclear receptor ROR-gamma (Mus musculus), P51450 | Drosophila S2 Gal4-RORgamma UAS-luciferase reporter, 20 h | hit rate 5.4% among 310,000; further: potency means the concentration at half of the fitted maximal effect; nearly all actives have a fitted effect of over 60% in size
Target sequence (P51450 whole entry, looked up, the tested form may be a part): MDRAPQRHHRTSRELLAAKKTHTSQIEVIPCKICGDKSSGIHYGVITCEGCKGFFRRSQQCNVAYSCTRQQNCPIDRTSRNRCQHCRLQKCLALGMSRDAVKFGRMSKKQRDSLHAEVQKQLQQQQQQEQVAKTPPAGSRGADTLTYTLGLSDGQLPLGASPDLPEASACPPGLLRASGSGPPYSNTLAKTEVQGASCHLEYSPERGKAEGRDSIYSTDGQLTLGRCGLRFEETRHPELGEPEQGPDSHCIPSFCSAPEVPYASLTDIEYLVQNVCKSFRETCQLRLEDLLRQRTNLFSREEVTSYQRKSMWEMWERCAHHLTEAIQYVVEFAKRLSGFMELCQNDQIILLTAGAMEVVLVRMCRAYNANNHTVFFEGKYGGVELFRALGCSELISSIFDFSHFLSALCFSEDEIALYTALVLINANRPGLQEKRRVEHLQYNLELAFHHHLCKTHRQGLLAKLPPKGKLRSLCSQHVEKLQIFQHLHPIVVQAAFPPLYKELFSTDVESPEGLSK
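Luminescence from a UAS-regulated Photinus luciferase reporter in stably transfected Drosophila Schneider cells is measured; decreased signal marks ROR gamma inhibition. Fusion expression is induced by 700 uM copper sulfate for 20 hr.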
TDP1 cell noCPT: qHTS for Inhibitors of human tyrosyl-DNA phosphodiesterase 1 (TDP1): qHTS in cells in absence of CPT; DT40 Tdp1-/- hTDP1 cells, no CPT, ATP luminescence, 48 h; AID 686978, 2013; Potency, µM (top dose mostly 46.2 µM), for the others: at the highest dose activity change, negative = growth inhibition, most hits filed as inhibitors; hit rate 15% among 420,000; further: potency means the concentration at half of the fitted maximal effect; nearly all actives have a fitted effect of over 55% in size
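DT40 Tdp1-/-;hTDP1 cells, no CPT (DMSO vehicle only), 400 cells/well; compounds pin-transferred; ≥48 hr, 37 °C; CellTiter-Glo 30 min RT dark, luminescence read.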
IL1B secr inh: qHTS for Inhibitors of Inflammasome Signaling: IL-1-beta AlphaLISA Primary Screen; THP-1 LPS/ATP IL-1B secretion, AlphaLISA, 16 h; active compounds read low; activity change, % at 57.5 µM; hit rate 4.7% among 360,000; AID 743279, 2014; in the data active means activity change below about -50%; inconclusive means mostly about -30% to -49%
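Secreted IL-1B measured by AlphaLISA bead assay after 16 h compound exposure of THP-1 cells; compounds (final up to 57.5 uM) added 1 h before LPS (250 ng/mL) and ATP (1.25 mM) stimulation; lower signal means less secretion.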
The depositor's hits bear a star; ? = inconclusive; . = no result given. Most compounds without a hit are left out; they make up all but 18% or so of the library. Unless noted, the call rests on the fitted dose curve; in most records, active means well fitted curve in the direction sought with a large enough effect; inconclusive means small, poorly fitted or top-dose-only effect, or another doubt; inactive means no such curve, though single readings can be large; an effect the other way counts as inactive or inconclusive. Unless noted, on the % scale 0 is the no-effect control and ±100 the full control effect.

SMILES | Gal4-VP16 FLuc | DT40 TDP1 CPT | LDHA inh | RORgamma inh | TDP1 cell noCPT | IL1B secr inh
COc1cc(OC)cc(-c2nnc(SCc3cccc(C(=O)O)c3)o2)c1 | 7.1µM* | -11% | -8 | ? | 3% | -9
COc1cc2c(cc1OC)[C@@H]1Cc3cc4c(cc3[C@H](C2)N1C)OCO4 | 6% | 4% | -5 | -35% | -19% | -1
CN(C)c1ccc(C=Cc2ccnc3ccccc23)cc1N | . | 10µM* | -4 | . | 10µM* | -1
COc1ccc(NC(=O)Cn2c(C)c3cnn(-c4ccccc4)c(=O)c3c2C)c(OC)c1 | . | -18% | 2 | . | -18% | .
CC(=O)Nc1ccc(C2=CC(=O)C[C@H](c3ccc(Cl)cc3)C2)cc1 | . | 18µM* | 1 | . | 16µM* | ?
COc1ccc2c(c1)Cc1sc(NC(=O)c3ccccc3)nc1-2 | -26% | ? | 19 | 11µM* | ? | -4
Cc1cc(C(=O)N/N=C/c2cccnc2)c2ccccc2n1 | -3% | ? | -9 | -3% | ? | 40
COc1ccc(CCNC(=O)CCSc2nc(-c3ccco3)cc(C(F)(F)F)n2)cc1OC | 2% | 15µM* | -5 | -2% | 16µM* | ?
Cc1ccc(-n2ncc(C(=O)N3CCN(c4cccc(C)c4)C(C)C3)c2C2CCN(C(=O)OC(C)(C)C)CC2)cc1 (configuration not stated) | . | 15µM* | -1 | . | 23µM* | .
COc1ccc(C2=Nc3ccccc3N(C(=O)c3ccc4c(c3)OCO4)C2C(=O)NCc2ccccc2)cc1 (configuration not stated) | . | ? | -6 | . | ? | -7
COc1cccc(C(=O)Oc2ccc(OC(=O)c3cccc(OC)c3)cc2)c1 | . | . | -3 | . | . | .
CCOC(=O)c1c(C)nc2sc3c(=O)n(-c4ccc(C)cc4)cnc3c2c1-c1ccc(OC)cc1 | -4% | -9% | -5 | 1% | -11% | 14
CCOc1ccccc1N(CC(=O)NC1CCCCC1)S(=O)(=O)c1ccc(C)cc1 | ? | ? | 4 | -31% | 21µM* | -23
CC(C)C(C)(C#N)NC(=O)COc1ccc2ccc(=O)oc2c1 (configuration not stated) | . | . | 1 | . | . | .
CCOC(=O)c1c(C)[nH]c(C(=O)N/N=C/c2ccc(Br)cc2)c1C | ? | 1.2µM* | -5 | ? | 0.023µM* | 14
Oc1cccc(/C=C/c2ccc3cccc(O)c3n2)c1 | 5µM* | 18µM* | 14 | -108% | 16µM* | 4
COc1cc(OC)c2c(C)c(CC(=O)NC3CCCCCCC3)c(=O)oc2c1 | . | . | -12 | . | . | .
CCn1c(SCC(=O)Nc2ccc(F)cc2C)nnc1C(C)NC(=O)c1ccco1 (configuration not stated) | . | . | 0 | . | . | .
COc1ccc(CCNS(=O)(=O)c2ccc3c(c2)CC(C)N3C(=O)C2CC2)cc1OC (configuration not stated) | . | ? | -9 | . | ? | ?
O=C(Nc1c2c(nc3ccccc13)CCCC2)c1ccccc1F | -15% | -24% | -7 | 6% | ? | 2
C=C(C)Cn1c(N2CCN(Cc3ccccc3)CC2)nc2c1c(=O)[nH]c(=O)n2C | . | . | -2 | . | . | .
O=C(CN1CCN(S(=O)(=O)c2ccc(Cl)cc2)CC1)NC1CCCC1 | 6% | 9% | -1 | -2% | 1% | -6
CN(CC(=O)Nc1cccc(F)c1)C(=O)c1cccc(S(=O)(=O)N2CCN(c3ccc(F)cc3)CC2)c1 | . | 21µM* | -1 | . | 21µM* | -1
Cc1ccc(-c2nn3c(C)nnc3c3ccccc23)cc1S(=O)(=O)NC(C)c1ccccc1 (configuration not stated) | 2% | ? | -2 | 2% | 18µM* | -3
COc1cc(O)c(C(CC(=O)N2CCCCC2)c2cc(OC)c(OC)c(OC)c2)c(OC)c1 (configuration not stated) | -8% | -18% | 1 | -6% | -10% | 11
